# Values joined by “and” are separate entries in the source; they are usually repeats but may differ in a detail not shown here. Identical values can stand only once. Records with an inconclusive call do not appear. More than one record can exist for a structure, and the calls need not agree. Active and inactive are the calls of the source. Calls follow the shape of the dose curve; as a rule, active = well fitted activation curve with a large enough effect in the repeat runs; inconclusive = weak or mixed curves; inactive = flat fitted curve, though single readings scatter.
# Test: A CellTox Green Cytotoxicity Assay to monitor cytotoxicity in HepG2 cells - 16 hour (AID 1224876); also: nearly all actives have a fitted effect of over 45% in size
# Conditions: CellTox Green fluorescence; series mostly up to 76.8 µM; cytotoxicity increase: at the top concentration
# Source text: National Center for Advancing Translational Sciences [NCATS]
# NIH Chemical Genomics Center [NCGC]
# U.S. Environmental Protection Agency [EPA]
# National Institutes of Environmental Health Sciences [NIEHS]
# National Toxicology Program [NTP]
# Cell-based models are critical for drug discovery. Determining the natural cytotoxic effects resulting from test compounds is an essential research activity. A CellTox Green Cytotoxicity Assay to monitor cytotoxicity in real time of continues cell culture during 40 hours of the compound treatment was used to screen Tox21 10K library compounds in HepG2 cells. CellTox Green Cytotoxicity Assay is a nonlytic, homogeneous, biofluorescent method to measure cytotoxicity in cell culture after experimental manipulation. The assay system uses a proprietary asymmetric cyanine dye that is excluded from viable cells but preferentially stains the dead cell's DNA. […] Viable cells produce no appreciable increases in fluorescence. Therefore, the fluorescence signal produced by the binding interaction with dead cell DNA is proportional to cytotoxicity.
# The mixture of HepG2 cell suspension and reagents were dispensed at 600cells/6 ul/well in 1536-well tissue culture treated black solid bottom plates using a Multidrop dispenser. After the assay plates were incubated at a 37 C/5% CO2 incubator for 5 hours, 23 nL of compounds dissolved in DMSO, positive and negative controls was transferred to the assay plate by a pintool work station. The plates were incubated at 37 C for 40 hours. The fluorescence intensity were measured at 0h, 8h, 16h, 24h, 32h and 40h time points using ViewLux plate reader during compound treatment.
# % is scaled to controls: 0 for no effect and ±100 for the full control effect; potency is read from the fitted curve at half-maximal effect.
SMILES,cytotoxicity increase,Potency
[Cu+],4.85% (inactive),–
Cc1cc(C(C)(C)C)cc(C)c1CC1=NCCN1,-3.67% [at 35.3 µM] (inactive),–
Cc1ccc(-c2ccccc2)cc1,–,49 µM (active)
O=C(O)c1cc(N=Nc2ccc([N+](=O)[O-])cc2)ccc1O,-3.56% (inactive),–
CCCCC(CC)COC(=O)CCCCC(=O)OCc1ccccc1 (stereo not given),-0.551% (inactive),–
C/C=C/C=C/COC(=O)C(C)C,7.73% (inactive),–
COC1=C(OC)C(=O)C(CCCCCCCCCCO)=C(C)C1=O,-1.39% [at 35.3 µM] (inactive),–
Cc1c(C)c([N+](=O)[O-])c(C(C)(C)C)c([N+](=O)[O-])c1C,-2.51% (inactive),–
O=C1CCc2ccc(OCCCCN3CCN(c4cccc(Cl)c4Cl)CC3)cc2N1,18.6% [at 35.3 µM] (inactive),–
C=C(C)C(=O)OCCCCCCCCCC,-12.5% (inactive),–
O[C@@H]([C@H](O)[C@H](O)CBr)[C@H](O)CBr,-0.0719% (inactive),–
COC(=O)c1ccccc1C,-5.67% (inactive),–
Cc1cccc(C)c1NC(=O)c1ccc(N)cc1,-0.234% [at 35.3 µM] (inactive),–
Cc1ccc(C(C)C)cc2c(C)ccc1-2,-2.42% [at 35.3 µM] (inactive),–
CCCCCC/C=C\CCCCCCCC(=O)O,-1.92% (inactive),–
CC1(C)CCC[C@]2(C)[C@H]3CC(=O)O[C@]3(C)CC[C@@H]12,12.7% (inactive),–
C1CCC(SSC2CCCCC2)CC1,7.31% (inactive),–
C=C(CC)C(=O)c1ccc(OCC(=O)O)c(Cl)c1Cl,–,inactive
Cl[Si](Cl)(c1ccccc1)c1ccccc1,0.41% (inactive),–
CCCCCCOC(=O)C(C)CC (stereo not given),1.44% (inactive),–

SMILES,cytotoxicity increase,Potency
CCN1C(=O)c2ccccc2C1Nc1ccc(OCCN2CCCCC2)cc1 (stereo not given),1.58% [at 35.3 µM] (inactive),–
COc1cccc2c1C(=O)c1c(O)c3c(c(O)c1C2=O)C[C@@](O)(C(C)=O)C[C@@H]3O[C@H]1C[C@H](N)[C@H](O)[C@H](C)O1,18.3% (inactive),–
COc1ccc(NC(=O)CC(C)=O)cc1,3.89% (inactive),–
CC(C)(C)NSc1nc2ccccc2s1,-6.5% (inactive),–
O=C(O)O,-0.218% [at 6.97 µM] (inactive),–
CCO[C@@H]1O[C@H](C(COCc2ccccc2)OCc2ccccc2)[C@H](OCc2ccccc2)[C@H]1O (stereo not given in full),18.3% [at 35.3 µM] (inactive),–
C[Si](Cl)(c1ccccc1)c1ccccc1,7.01% (inactive),–
Oc1ccccc1O,–,inactive
CCCCCCCCCCCCOCCOCCOCCOCCOCCOCCOCCOCCOCCO,–,23.9 µM (active)
C#CC1(O)CC[C@H]2[C@@H]3CCC4=CCCC[C@@H]4[C@H]3CC[C@@]21C (stereo not given in full),–,34.7 µM (active) and 19 µM (active)
C=CCn1c(=O)n(CC=C)c(=O)n(CC=C)c1=O,-0.451% (inactive),–
CCCCCCCCCCCCCCCC[N+](C)(C)CC,–,49.1 µM (active) and 23.9 µM (active)
OC[C@H]1O[C@H](O[C@H]2O[C@H](CO)[C@@H](O)[C@H](O)[C@H]2O)[C@H](O)[C@@H](O)[C@@H]1O,-1.08% (inactive),–
COc1ccc2c(c1)c(CC(=O)OC/C=C(\C)CC/C=C(\C)CCC=C(C)C)c(C)n2C(=O)c1ccc(Cl)cc1,0.565% [at 35.3 µM] (inactive),–
CC(C)CCCCCOC(=O)CCS,-13.7% (inactive),–
Cc1cc(C(C#N)c2ccc(Cl)cc2)c(Cl)cc1NC(=O)c1cc(I)cc(I)c1O (stereo not given),-1.54% [at 35.3 µM] (inactive),–
CCO[Si](OCC)(OCC)OCC,3.11% (inactive),–
Oc1c(I)cc(Cl)c2cccnc12,–,inactive
CN(C)c1ccc(C(=C2C=CC(=[N+](C)C)C=C2)c2ccc(N(C)C)cc2)cc1,–,10.9 µM (active) and inactive
C=Cc1cccc(C)c1,–,inactive
